Experimental data as given in the supplement of paper PMC10849652.
Targets with a hit are over-represented here; the source holds about 8,800 in all. About 0.5% of all pairs of compound and target were hits.

Compound: CCCS(=O)(=O)Nc1ccc(F)c(C(=O)c2c[nH]c3ncc(Cl)cc23)c1F
Assay: log2 fold change, soluble protein after heating vs DMSO (PISA); higher = thermal stabilisation; K562 lysate, 10 uM; active = over 0.2 and 3.5 SD of the protein, either way, in both replicates (recomputed)
Procedure, shortened: (§1)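 Dounce homogenisation of K562 pellets in PBS pH 7.4 with 1 mM MgCl2 produced a crude extract, used at 1 mg/mL protein. Exposure to 10 μM compound lasted 30 min, and aliquots were then heated for 3 min across 48°C-58°C, pooled and brought to 0.5% NP-40 at 4°C. The supernatant after 21,000xg for 90 min was quantified by TMTpro 16plex LC-MS/MS with channel sums equalised. Duplicate values are given as log-two fold change in thermal stability relative to solvent controls.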

Sequence of UniProt Q8TDX7 (Q8TDX7 whole entry, looked up): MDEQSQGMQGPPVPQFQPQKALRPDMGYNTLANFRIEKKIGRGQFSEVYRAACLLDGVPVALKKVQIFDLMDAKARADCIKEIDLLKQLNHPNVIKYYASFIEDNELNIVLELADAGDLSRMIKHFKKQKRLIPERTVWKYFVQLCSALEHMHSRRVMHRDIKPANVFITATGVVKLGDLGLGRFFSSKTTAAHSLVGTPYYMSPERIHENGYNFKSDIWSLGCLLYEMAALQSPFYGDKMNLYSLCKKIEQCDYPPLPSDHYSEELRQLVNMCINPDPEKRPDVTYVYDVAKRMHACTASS
Sequence of UniProt Q0ZGT2 (Q0ZGT2 whole entry, looked up): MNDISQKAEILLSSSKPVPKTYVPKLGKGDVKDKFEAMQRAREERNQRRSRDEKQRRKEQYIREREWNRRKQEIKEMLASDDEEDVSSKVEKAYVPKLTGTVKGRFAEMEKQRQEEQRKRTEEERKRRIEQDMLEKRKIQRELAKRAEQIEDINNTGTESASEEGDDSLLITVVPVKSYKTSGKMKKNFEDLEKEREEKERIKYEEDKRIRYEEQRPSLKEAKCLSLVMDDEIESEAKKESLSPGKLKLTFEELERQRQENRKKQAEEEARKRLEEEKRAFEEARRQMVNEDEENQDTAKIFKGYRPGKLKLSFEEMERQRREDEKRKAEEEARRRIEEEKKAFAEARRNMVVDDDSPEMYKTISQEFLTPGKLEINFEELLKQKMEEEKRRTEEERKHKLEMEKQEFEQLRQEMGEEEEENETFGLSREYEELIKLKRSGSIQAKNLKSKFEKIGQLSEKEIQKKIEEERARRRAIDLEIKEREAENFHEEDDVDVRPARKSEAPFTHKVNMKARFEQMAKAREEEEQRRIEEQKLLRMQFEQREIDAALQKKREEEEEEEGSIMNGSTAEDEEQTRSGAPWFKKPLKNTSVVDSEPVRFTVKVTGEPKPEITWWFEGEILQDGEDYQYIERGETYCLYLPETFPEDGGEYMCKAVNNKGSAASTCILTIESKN
Sequence of UniProt Q9NTK5 (Q9NTK5 whole entry, looked up): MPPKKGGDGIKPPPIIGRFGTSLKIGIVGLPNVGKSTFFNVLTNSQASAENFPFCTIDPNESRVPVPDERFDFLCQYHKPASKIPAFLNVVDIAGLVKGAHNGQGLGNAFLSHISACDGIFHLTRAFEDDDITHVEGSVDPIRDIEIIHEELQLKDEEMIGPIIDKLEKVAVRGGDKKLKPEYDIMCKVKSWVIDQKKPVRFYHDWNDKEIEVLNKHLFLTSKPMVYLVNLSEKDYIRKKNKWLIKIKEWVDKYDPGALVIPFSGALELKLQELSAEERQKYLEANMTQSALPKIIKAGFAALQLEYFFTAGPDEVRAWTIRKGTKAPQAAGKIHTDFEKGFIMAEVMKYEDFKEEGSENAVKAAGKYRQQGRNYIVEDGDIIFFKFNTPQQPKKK
Sequence of UniProt P04181 (P04181 whole entry, looked up): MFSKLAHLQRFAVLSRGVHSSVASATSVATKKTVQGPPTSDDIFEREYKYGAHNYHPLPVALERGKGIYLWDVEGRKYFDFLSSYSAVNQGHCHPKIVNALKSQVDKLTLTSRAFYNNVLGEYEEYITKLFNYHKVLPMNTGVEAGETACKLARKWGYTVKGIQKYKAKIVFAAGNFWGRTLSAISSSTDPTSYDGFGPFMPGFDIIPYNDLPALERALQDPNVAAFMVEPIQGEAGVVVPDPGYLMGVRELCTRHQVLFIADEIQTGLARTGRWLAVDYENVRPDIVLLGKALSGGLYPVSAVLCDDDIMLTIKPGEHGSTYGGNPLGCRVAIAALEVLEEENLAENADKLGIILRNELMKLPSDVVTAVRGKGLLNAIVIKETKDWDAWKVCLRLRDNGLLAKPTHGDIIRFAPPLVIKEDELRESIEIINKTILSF
Sequence of UniProt P49757 (P49757 whole entry, looked up): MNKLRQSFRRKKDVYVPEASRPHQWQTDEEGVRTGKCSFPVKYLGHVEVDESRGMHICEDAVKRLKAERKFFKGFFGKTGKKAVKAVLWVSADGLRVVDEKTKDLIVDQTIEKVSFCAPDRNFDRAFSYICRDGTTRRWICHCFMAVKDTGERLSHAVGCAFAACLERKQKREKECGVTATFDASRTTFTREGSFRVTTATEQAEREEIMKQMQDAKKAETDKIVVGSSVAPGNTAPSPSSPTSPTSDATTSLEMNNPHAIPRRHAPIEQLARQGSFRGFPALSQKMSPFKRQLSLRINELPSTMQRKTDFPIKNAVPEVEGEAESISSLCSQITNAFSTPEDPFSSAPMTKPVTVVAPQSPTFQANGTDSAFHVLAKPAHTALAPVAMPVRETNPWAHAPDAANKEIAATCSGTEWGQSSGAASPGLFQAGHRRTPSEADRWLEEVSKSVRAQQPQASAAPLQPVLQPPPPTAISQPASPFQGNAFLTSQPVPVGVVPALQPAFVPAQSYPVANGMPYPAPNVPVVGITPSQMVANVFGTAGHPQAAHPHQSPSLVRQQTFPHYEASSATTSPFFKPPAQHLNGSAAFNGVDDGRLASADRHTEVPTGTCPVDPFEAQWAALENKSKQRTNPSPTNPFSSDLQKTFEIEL
Sequence of UniProt Q15653 (Q15653 whole entry, looked up): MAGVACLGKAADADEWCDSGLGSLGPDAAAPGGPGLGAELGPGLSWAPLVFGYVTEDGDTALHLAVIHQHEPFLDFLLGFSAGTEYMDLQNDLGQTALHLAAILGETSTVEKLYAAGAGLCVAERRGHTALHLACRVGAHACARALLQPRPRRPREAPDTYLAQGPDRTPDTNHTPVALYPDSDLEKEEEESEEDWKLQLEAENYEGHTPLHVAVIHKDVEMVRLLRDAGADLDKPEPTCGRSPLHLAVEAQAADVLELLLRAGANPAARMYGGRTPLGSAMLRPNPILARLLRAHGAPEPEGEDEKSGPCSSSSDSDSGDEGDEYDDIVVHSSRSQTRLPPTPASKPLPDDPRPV
Sequence of UniProt O00483 (O00483 whole entry, looked up): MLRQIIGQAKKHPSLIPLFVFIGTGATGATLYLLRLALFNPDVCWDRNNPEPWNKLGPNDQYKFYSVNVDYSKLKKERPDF
Sequence of UniProt Q13330 (Q13330 whole entry, looked up): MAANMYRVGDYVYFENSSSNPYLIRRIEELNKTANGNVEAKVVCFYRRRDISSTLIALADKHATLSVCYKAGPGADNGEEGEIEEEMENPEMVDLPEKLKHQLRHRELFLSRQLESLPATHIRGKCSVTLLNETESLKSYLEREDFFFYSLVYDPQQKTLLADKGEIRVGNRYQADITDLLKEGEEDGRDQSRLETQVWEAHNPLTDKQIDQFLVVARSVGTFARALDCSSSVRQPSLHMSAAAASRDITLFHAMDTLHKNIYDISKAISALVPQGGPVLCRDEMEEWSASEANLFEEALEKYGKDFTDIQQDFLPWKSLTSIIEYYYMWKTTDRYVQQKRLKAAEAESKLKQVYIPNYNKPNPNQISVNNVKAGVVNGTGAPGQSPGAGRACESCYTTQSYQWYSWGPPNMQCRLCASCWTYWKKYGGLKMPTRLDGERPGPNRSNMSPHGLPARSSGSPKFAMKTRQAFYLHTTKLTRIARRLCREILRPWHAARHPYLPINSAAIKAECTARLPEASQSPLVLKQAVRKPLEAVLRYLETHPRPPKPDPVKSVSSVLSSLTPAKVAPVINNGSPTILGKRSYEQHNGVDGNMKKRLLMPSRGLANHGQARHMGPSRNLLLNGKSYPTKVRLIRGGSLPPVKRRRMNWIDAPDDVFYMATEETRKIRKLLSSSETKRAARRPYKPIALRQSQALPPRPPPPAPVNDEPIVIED
Sequence of UniProt Q9Y6R0 (Q9Y6R0 whole entry, looked up): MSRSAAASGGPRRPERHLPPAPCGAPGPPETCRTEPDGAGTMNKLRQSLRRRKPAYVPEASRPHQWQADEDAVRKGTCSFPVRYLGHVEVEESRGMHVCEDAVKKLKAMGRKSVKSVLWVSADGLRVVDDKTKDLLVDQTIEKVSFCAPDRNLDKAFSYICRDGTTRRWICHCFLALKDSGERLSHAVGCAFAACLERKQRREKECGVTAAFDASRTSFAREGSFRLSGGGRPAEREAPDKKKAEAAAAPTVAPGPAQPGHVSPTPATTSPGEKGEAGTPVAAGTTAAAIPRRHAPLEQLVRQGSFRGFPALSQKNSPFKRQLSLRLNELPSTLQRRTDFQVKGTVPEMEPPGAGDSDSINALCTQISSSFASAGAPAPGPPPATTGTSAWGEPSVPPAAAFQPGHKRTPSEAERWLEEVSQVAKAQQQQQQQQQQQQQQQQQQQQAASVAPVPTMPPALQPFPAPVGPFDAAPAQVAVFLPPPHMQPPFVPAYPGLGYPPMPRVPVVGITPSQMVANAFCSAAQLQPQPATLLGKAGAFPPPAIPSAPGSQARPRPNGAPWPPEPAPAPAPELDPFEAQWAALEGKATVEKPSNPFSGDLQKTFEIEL
Sequence of UniProt Q9ULX3 (Q9ULX3 whole entry, looked up): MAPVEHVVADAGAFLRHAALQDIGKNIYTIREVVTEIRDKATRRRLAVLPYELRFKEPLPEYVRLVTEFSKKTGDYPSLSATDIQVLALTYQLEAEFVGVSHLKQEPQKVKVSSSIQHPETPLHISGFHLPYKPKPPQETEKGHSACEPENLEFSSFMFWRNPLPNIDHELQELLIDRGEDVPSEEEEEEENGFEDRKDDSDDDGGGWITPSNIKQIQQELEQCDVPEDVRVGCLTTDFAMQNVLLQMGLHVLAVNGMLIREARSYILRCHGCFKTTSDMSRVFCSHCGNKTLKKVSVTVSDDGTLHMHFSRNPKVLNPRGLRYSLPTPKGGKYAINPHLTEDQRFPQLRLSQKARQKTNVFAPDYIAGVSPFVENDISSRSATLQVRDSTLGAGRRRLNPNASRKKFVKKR
Sequence of UniProt Q15102 (Q15102 whole entry, looked up): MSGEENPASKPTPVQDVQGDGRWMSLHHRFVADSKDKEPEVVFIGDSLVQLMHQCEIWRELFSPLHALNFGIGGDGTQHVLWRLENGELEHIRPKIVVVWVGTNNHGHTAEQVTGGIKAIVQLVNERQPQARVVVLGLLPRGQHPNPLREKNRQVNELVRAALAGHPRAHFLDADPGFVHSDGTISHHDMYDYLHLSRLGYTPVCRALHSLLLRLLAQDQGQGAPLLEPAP

log2 fold change, inactive:
NFAT5 isoform 5 (UniProt O94916) -0.007
NQO1 (UniProt P15559) 0.026
OARD1 (UniProt Q9Y530) 0.004
NARS2 (UniProt Q96I59) 0.028
OPA1 isoform 2 (UniProt O60313) 0.029
NFKBIB (UniProt Q15653) 0.041
NCAPH (UniProt Q15003) 0.001
OCRL (UniProt Q01968) 0.014
NNT (UniProt Q13423) -0.015
NEXN (UniProt Q0ZGT2) 0.218
NR3C1 isoform 3 (UniProt P04150) 0.027
NGLY1 (UniProt Q96IV0) 0.01
NUMBL (UniProt Q9Y6R0) 0.014
PAFAH1B3 (UniProt Q15102) 0.002
OLA1 (UniProt Q9NTK5) 0.001
NUMB (UniProt P49757) 0.001
OSBPL3 isoform 2 (UniProt Q9H4L5) 0.01
NFATC2 (UniProt Q13469) 0.032
PARP14 (UniProt Q460N5) 0.062
MTHFD1L (UniProt B7ZM99) 0
NSA2 (UniProt O95478) 0.101
NBEAL2 (UniProt Q6ZNJ1) 0.021
NDUFA4 (UniProt O00483) 0.245
NSL1 (UniProt Q96IY1) 0
NOB1 (UniProt Q9ULX3) 0.032
OAT (UniProt P04181) 0.003
NEK7 (UniProt Q8TDX7) 0.024
MTFP1 (UniProt Q9UDX5) 0.031
NIPSNAP3A (UniProt Q9UFN0) 0.018
NAA35 (UniProt Q5VZE5) 0.015
NCAPD2 (UniProt Q15021) 0.014
NUP133 (UniProt Q8WUM0) 0.014
MSI2 (UniProt Q96DH6) -0.007
OGFR (UniProt Q9NZT2) 0.025
MTA1 (UniProt Q13330) 0.011

Compound: CCN(CCCOc1ccc2c(Nc3cc(CC(=O)Nc4cccc(F)c4)[nH]n3)ncnc2c1)CCOP(=O)(O)O [barasertib]
Assay: as above
Procedure, shortened: as §1

log2 fold change, inactive:
NFAT5 isoform 5 (UniProt O94916) -0.041
NQO1 (UniProt P15559) 0.163
OARD1 (UniProt Q9Y530) -0.01
NARS2 (UniProt Q96I59) 0
OPA1 isoform 2 (UniProt O60313) 0.024
NFKBIB (UniProt Q15653) -0.059
NCAPH (UniProt Q15003) 0.012
OCRL (UniProt Q01968) 0.04
NNT (UniProt Q13423) 0.013
NEXN (UniProt Q0ZGT2) 0.101
NR3C1 isoform 3 (UniProt P04150) -0.385
NGLY1 (UniProt Q96IV0) 0.043
NUMBL (UniProt Q9Y6R0) -0.005
PAFAH1B3 (UniProt Q15102) 0.119
OLA1 (UniProt Q9NTK5) 0.012
NUMB (UniProt P49757) 0.028
OSBPL3 isoform 2 (UniProt Q9H4L5) 0.005
NFATC2 (UniProt Q13469) 0.011
PARP14 (UniProt Q460N5) 0.038
MTHFD1L (UniProt B7ZM99) -0.033
NSA2 (UniProt O95478) -0.093
NBEAL2 (UniProt Q6ZNJ1) 0.045
NDUFA4 (UniProt O00483) 0.058
NSL1 (UniProt Q96IY1) -0.06
NOB1 (UniProt Q9ULX3) -0.053
OAT (UniProt P04181) -0.012
NEK7 (UniProt Q8TDX7) 0.002
MTFP1 (UniProt Q9UDX5) 0.012
NIPSNAP3A (UniProt Q9UFN0) -0.04
NAA35 (UniProt Q5VZE5) -0.01
NCAPD2 (UniProt Q15021) 0.016
NUP133 (UniProt Q8WUM0) 0.01
MSI2 (UniProt Q96DH6) 0.009
OGFR (UniProt Q9NZT2) 0.003
MTA1 (UniProt Q13330) 0.008

Compound: CC[C@@H]1C(=O)N(C)c2cnc(Nc3ccc(C(=O)NC4CCN(C)CC4)cc3OC)nc2N1C1CCCC1
Assay: as above
Procedure, shortened: as §1

log2 fold change, inactive:
NFAT5 isoform 5 (UniProt O94916) 0.043
NQO1 (UniProt P15559) -0.097
OARD1 (UniProt Q9Y530) -0.01
NARS2 (UniProt Q96I59) -0.025
OPA1 isoform 2 (UniProt O60313) -0.057
NFKBIB (UniProt Q15653) 0.099
NCAPH (UniProt Q15003) -0.046
OCRL (UniProt Q01968) 0.018
NNT (UniProt Q13423) 0.022
NEXN (UniProt Q0ZGT2) -0.132
NR3C1 isoform 3 (UniProt P04150) -0.086
NGLY1 (UniProt Q96IV0) -0.102
NUMBL (UniProt Q9Y6R0) -0.009
PAFAH1B3 (UniProt Q15102) -0.061
OLA1 (UniProt Q9NTK5) -0.047
NUMB (UniProt P49757) 0.06
OSBPL3 isoform 2 (UniProt Q9H4L5) -0.053
NFATC2 (UniProt Q13469) 0.03
PARP14 (UniProt Q460N5) 0.007
MTHFD1L (UniProt B7ZM99) -0.111
NSA2 (UniProt O95478) 0.067
NBEAL2 (UniProt Q6ZNJ1) -0.053
NDUFA4 (UniProt O00483) 0.011
NSL1 (UniProt Q96IY1) 0.005
NOB1 (UniProt Q9ULX3) -0.045
OAT (UniProt P04181) -0.019
NEK7 (UniProt Q8TDX7) -0.006
MTFP1 (UniProt Q9UDX5) 0.036
NIPSNAP3A (UniProt Q9UFN0) 0.043
NAA35 (UniProt Q5VZE5) 0.05
NCAPD2 (UniProt Q15021) -0.027
NUP133 (UniProt Q8WUM0) -0.028
MSI2 (UniProt Q96DH6) 0.016
OGFR (UniProt Q9NZT2) -0.012
MTA1 (UniProt Q13330) -0.005
